Assay outcomes from PubChem BioAssay.
Sampled rows, rich in hits. Any-hit rate of the full collection: about 18%.
DT40 TDP1 no CPT = qHTS for Inhibitors of human tyrosyl-DNA phosphodiesterase 1 (TDP1): qHTS in cells in absence of CPT | DT40 Tdp1-/- hTDP1 cells, no CPT, ATP luminescence, 48 h | actives 15% (n = 420,000) | AID 686978, 2013 | Potency, µM (top dose mostly 46.2 µM), usual class: inhibitors; also: nearly all actives have a fitted effect of over 55% in size
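No-CPT arm: Tdp1-/-;hTDP1 DT40 cells (400/well) plus compounds, incubated ≥48 hr at 37 °C. Readout CellTiter-Glo luminescence.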
DT40 TDP1 CPT = growth inhibition of DT40 Tdp1-/-;hTDP1 cells with camptothecin (screen for TDP1 inhibitors) | chicken DT40 Tdp1-/-;hTDP1 cells + 20 nM CPT, ATP luminescence, 48 h | Potency, µM (titrated, usually from 46.2 µM), hits mostly inhibitors | actives 12% (n = 420,000); also: nearly all actives have a fitted effect of over 55% in size
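Cell growth measured by CellTiter-Glo luminescence after a minimum 48 h, 37 C compound exposure with 20 nM CPT in Tdp1-knockout DT40 cells stably expressing hTDP1, seeded 400/well; qHTS titration format.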
Gal4-VP16 FLuc = counter-screen for ROR gamma inhibitors: Gal4-VP16 reporter; Drosophila S2 Gal4-VP16 UAS-luciferase, luminescence, 20 h; Potency, µM (top dose mostly 53.6 µM), usual class: inhibitors; actives 3.5% (n = 310,000);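 also: Gal4-VP16 expression switched on by copper sulfate through the metallothionein promoter; nearly all actives have a fitted effect of over 50% in size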
IL1B secr inh = blocks inflammasome-driven IL-1 beta release; activity change, % at 57.5 µM; THP-1 LPS/ATP IL-1B secretion, AlphaLISA, 16 h; active compounds read low; actives 4.7% (n = 360,000); in the data active = activity change below about -50%; inconclusive = mostly about -30% to -49%
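Secreted IL-1B measured by AlphaLISA bead assay after 16 h compound exposure of THP-1 cells; compounds (final up to 57.5 uM) added 1 h before LPS (250 ng/mL) and ATP (1.25 mM) stimulation; lower signal means less secretion.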
RORgamma inh = inhibitors of mouse ROR gamma transcriptional activity; Drosophila S2 Gal4-RORgamma UAS-luciferase reporter, 20 h; Potency, µM (top dose mostly 53.6 µM), most hits filed as inhibitors; actives 5.4% (n = 310,000); AID 2551; also: nearly all actives have a fitted effect of over 60% in size
Target sequence (P51450 whole entry, looked up, the tested form may be a part): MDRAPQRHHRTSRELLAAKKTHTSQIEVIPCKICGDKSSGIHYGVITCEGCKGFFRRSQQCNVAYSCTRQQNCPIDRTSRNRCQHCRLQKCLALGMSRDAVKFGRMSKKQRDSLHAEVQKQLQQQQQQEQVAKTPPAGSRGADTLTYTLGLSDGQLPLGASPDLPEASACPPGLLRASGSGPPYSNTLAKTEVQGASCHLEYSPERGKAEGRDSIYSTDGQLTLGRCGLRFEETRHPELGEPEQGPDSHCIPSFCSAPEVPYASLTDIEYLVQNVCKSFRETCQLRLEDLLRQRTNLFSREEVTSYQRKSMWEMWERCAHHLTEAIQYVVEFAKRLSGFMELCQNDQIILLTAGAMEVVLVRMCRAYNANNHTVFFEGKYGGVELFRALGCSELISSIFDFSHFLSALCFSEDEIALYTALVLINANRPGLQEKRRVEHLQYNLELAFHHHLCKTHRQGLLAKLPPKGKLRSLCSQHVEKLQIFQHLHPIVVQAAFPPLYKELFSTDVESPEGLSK
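A Gal4/UAS one-hybrid system in insect cells: metallothionein-promoter Gal4–ROR gamma fusion plus Photinus luciferase reporter. Copper sulfate 700 uM final, 20 hr ambient incubation, luminescent detection after 10 min with reagent.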
LDHA inh = blocks human lactate dehydrogenase A. actives 0.15% (n = 480,000). purified LDHA, NADH/diaphorase-resazurin fluorescence; active compounds read low. P00338. AID 1347041. activity change, % (values are at about 110 or 230 µM); in the data active = activity change below about -30%; inconclusive = mostly about -25% to -30%
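LDH5 2 nM; NADH 0.06 mM, pyruvate 0.2 mM; 200 mM Tris pH 7.4, EDTA, Tween-20; 5 min RT. Detection: diaphorase 0.133 mg/mL + resazurin 37 µM, fluorescence ex540/em590 at 0 and 20 min; normalized to enzyme-free and DMSO wells.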
Hits are given with their value; - = inactive; ? = inconclusive; . = no result given; + = active, no number; ! = a repeat was not active. Unless noted, calls follow the shape of the dose curve; as a rule, active = well fitted curve in the direction sought with a large enough effect; inconclusive = small, poorly fitted or top-dose-only effect, or another doubt; inactive = no such curve, though single readings can be large; an effect the other way counts as inactive or inconclusive.

SMILES	DT40 TDP1 no CPT	DT40 TDP1 CPT	Gal4-VP16 FLuc	IL1B secr inh	RORgamma inh	LDHA inh
Nc1c(N(CCCO)C(=O)C2CCCCC2)c(=O)[nH]c(=O)n1Cc1ccccc1	-	-	.	-	.	-
Cn1nc(C(=O)OCC(=O)NCc2ccco2)c2ccccc2c1=O	.	.	.	.	.	-
CC(C)CN(C#N)c1nc(N2CCOCC2)nc(N2CCOCC2)n1	11.6µM	11.6µM	-	-	-	-
Cn1c(=O)cc(SCC(=O)N2CCN(c3ccccn3)CC2)c2ccccc21	?	?	-	-50	-	-
Cc1oc(-c2cccc(Cl)c2)nc1CN1CCCC(C(=O)NCc2ccco2)C1 (stereo not drawn)	?	?	-	-	-	-
CCN1CCN(c2nc3ccccc3n3cnnc23)CC1	-	-	-	-	-	-
CCCN(CCC)C(=O)c1ccc2c(c1)OCO2	-	-	-	-	-	-
Cc1cc(C)cc(Oc2nc(-c3ccncc3)nc3ccccc23)c1	.	.	.	.	.	-
CCOC(=O)C1=C(C)N(CCCC(=O)O)C(=O)NC1c1ccccc1Cl (stereo not drawn)	-	-	.	-	.	-
O=C(CCCOc1ccccc1)OCC(=O)c1ccc2c(c1)OCO2	.	.	.	.	.	-
O=C(C(Cc1ccccc1)n1cccc1)N1CCN(c2ccccc2)CC1 (stereo not drawn)	26µM	23µM	?	-	-	-
COc1ccc2cc(/C=C(\NC(=O)c3ccccc3)C(=O)N3CCCC3)c(Cl)nc2c1	.	.	.	.	.	-
COc1ccc(OC)c(NC(=O)c2cccc3c2C(=O)N(C2CCCCC2)C3)c1	16µM!	?	-	-	-	-
Cc1ccc(C)c(NC(=O)CCCn2c(C)c3cnn(-c4ccccc4)c(=O)c3c2C)c1	?	18.4µM	.	.	.	-
Cc1ccc([N+](=O)[O-])c(C(=O)N/N=C/c2cccnc2)c1	-	-	-	-	-	-
Nc1cc(=O)[nH]c(SCc2cccc(Cl)c2)n1	?	23µM	-	-	-	-
Cc1cc(=O)oc2cc(OCC(=O)NCc3cccnc3)c(Cl)cc12	.	.	.	.	.	-
CC(=O)Nc1ccc2sn(-c3ccccc3)c(=O)c2c1	2.06µM	2.06µM	.	-101.5	.	-
O=c1cc(-c2ccc(F)cc2)oc2ccc(Cl)cc12	.	.	.	.	.	-
CCOc1cc(NC(=S)NCCOC)c(OCC)cc1NC(=O)c1ccco1	?	-	?	-	12.6µM	-
O=C(NC1CC1)c1ccc(Cn2c(SCc3ccc(F)cc3)nc3cccnc32)cc1	-	-	.	.	.	-
S=C(NCCC(c1ccccc1)c1ccccc1)Nc1ccccc1	.	.	.	.	.	-
COc1cccc(NC(=O)Cn2c(=O)n(-c3ccccc3)c(=O)c3c2c2cc(OC)ccc2n3C)c1	-	-	.	.	.	-
O=C(COc1ccc(Br)cc1Cl)NC(=S)N1CCc2ccccc21	-	-	0.71µM	-	0.79µM	-
CC(=O)CC(=O)Nc1ccc(C(N)=O)cc1	-	-	-	-	11µM	-
SMILES	DT40 TDP1 no CPT	DT40 TDP1 CPT	Gal4-VP16 FLuc	IL1B secr inh	RORgamma inh	LDHA inh
CCCCCCCCCCOC(=O)NC1CCS(=O)(=O)C1 (stereo not drawn)	21µM	?	?	-	?	-
Cc1nc(SCC(=O)N2CCN(C(=O)c3cccs3)CC2)c2c(C)c(C)sc2n1	16.4µM	25.9µM	.	-	.	-
O=C(c1ccccc1F)N1CCN(S(=O)(=O)c2ccc3c(c2)OCCO3)CC1	?	12µM	-	-	-	-
COc1cc2cc(CN(Cc3cccs3)C(=S)Nc3cccc(C)c3)c(=O)[nH]c2cc1OC	.	.	?	.	-	.
Cn1c(=O)[nH]c(=O)c2c1nc(N1CCC(C(N)=O)CC1)n2Cc1ccccc1Cl	.	.	.	.	.	-
COc1ccc(NC(C)=O)cc1S(=O)(=O)N1CCn2cccc2C1C (stereo not drawn)	-	-	.	-	.	-
O=C(CSc1nnc(-c2cccc(S(=O)(=O)N3CCCC3)c2)o1)c1ccccc1	.	.	.	.	.	-
COc1cccc(/C=N/Nc2ccc([N+](=O)[O-])cc2)c1O	?	-	-	?	-	-
COC(=O)CCC(=O)c1oc2ccc(Br)cc2c1N	26µM	?	-	-	-	-
